Measured values: PubChem BioAssay (NCATS)
Inconclusive results are not listed. Activity calls are given as the source filed them. Unless noted, calls come from the whole dose curve; as a rule, active = well fitted curve in the direction sought with a large enough effect; inconclusive = small, poorly fitted or top-dose-only effect, or another doubt; inactive = no such curve, though single readings can be large; an effect the other way counts as inactive or inconclusive.

Columns and labels:
[1] = target: Methanococcus maripaludis chaperonin (MmCpn) (UniProt Q6LX38); test: High-Throughput Screening for Modulators of Cytosolic Chaperonin Activity: MmCpn Primary Screen (AID 488978);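 note: 50 nM MmCpn enzyme hydrolysing 30 µM ATP at 37 °C; 0% is about no effect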
Summary of the method: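 MmCpn (50 nM final) was preincubated with compound 5 min at RT, then 30 uM ATP (final) was added and the reaction ran 10 min at 37C. ADP produced was detected by Transcreener HTRF (ex 320 nm; em 590/665 nm).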

[2] = target: D(1A) dopamine receptor (Homo sapiens) (UniProt P21728); test: HTS Assay for Allosteric Agonists of the Human D1 Dopamine Receptor: Primary Screen for Agonists (AID 488981); note: 0% is about no effect
Summary of the method: (§1)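 Tetracycline-induced HEK293 Trex D1 cells with forced coupling to calcium, loaded with no-wash calcium dye; kinetic fluorescence read 180 s after compound addition for agonism, then a further 180 s after an EC20 dopamine challenge for potentiation.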

[3] = target: D(1A) dopamine receptor (Homo sapiens) (UniProt P21728); test: HTS Assay for Allosteric Agonists of the Human D1 Dopamine Receptor: Primary Screen for Potentiators (AID 488982); note: 0% is about no effect
Summary of the method: as §1

[4] = target: D(1A) dopamine receptor (Homo sapiens) (UniProt P21728); test: HTS Assay for Allosteric Agonists of the Human D1 Dopamine Receptor: Primary Screen for Antagonists (AID 488983);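 note: calcium flux response to an EC80 dopamine challenge measured with no-wash dye; % is set by controls: 0 for no effect and ±100 for the full control effect; nearly all actives have a fitted effect of over 65% in size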
Summary of the method: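 Tetracycline-induced HEK293 T-REx D1 line, force-coupled to calcium flux, read with no-wash calcium dye. Compound added after 10 s baseline, read 180 s for agonism, then EC80 dopamine added and read a further 180 s.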

[5] = Validation screen for small molecules that induce genotoxicity in human embryonic kidney (HEK293T) cells expressing luciferase-tagged ELG1 (AID 493106); note: 0% is about no effect
Summary of the method: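 HEK293T cells expressing luciferase-tagged ELG1, 2,000 cells/well, exposed to compound 16 hr at 37 °C, 5% CO2. Luciferase read after ONE-Glo, 30 min at room temperature; increased signal indicates genetic stress.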

[6] = target: ATPase family AAA domain-containing protein 5 (Homo sapiens) (UniProt Q96QE3); test: Validation screen for small molecules that inhibit ELG1-dependent DNA repair in human embryonic kidney (HEK293T) cells expressing luciferase-tagged ELG1 (AID 493107); note: nearly all actives have a fitted effect of over 70% in size; note: potency is the fitted concentration of half-maximal effect
Summary of the method: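 HEK293T cells expressing luciferase-tagged ELG1, 2,000 per well, treated with 5-fluorouridine plus compound for 16 h at 37 C. ONE-Glo luminescence after 30 min at room temperature reports ELG1 reporter level.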

[7] = Nrf2 qHTS screen for inhibitors: Validation (AID 493153; active = well fitted inhibition curve with a large enough effect in the main read-out, with a control signal flat, not every such curve was filed as active; note: potency is the fitted concentration of half-maximal effect); conditions: Potency: luciferase luminescence; viability change: measured here: cytotoxicity max response
Summary of the method: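 A549 cells carrying ARE-firefly luciferase reporter, 5000 cells/well in 5% FBS OPTI-MEM, treated with compound over a concentration series for 18-24 h at 37 C. Luciferase luminescence gave Nrf2 activity; CellTiter-Fluor fluorescence gave viability.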

[8] = qHTS for Inhibitors of Cell Surface uPA Generation: Validation Assay (AID 493164); note: 0% is about no effect
Summary of the method: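 RAW 264.7 cells (4000/well) were plated overnight, then exposed for 18 h at 37 C, 5% CO2 to compounds in a 7-point 1:5 titration (2.45 nM–38.3 uM final). Intracellular ATP was read by ATP-Lite luminescence.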

[9] = target: Peptidyl-prolyl cis-trans isomerase NIMA-interacting 1 (Homo sapiens) (UniProt Q13526); test: qHTS Validation Assay to Find Inhibitors of Pin1 (AID 504536; active = well fitted inhibition curve with a large enough effect in the polarisation, with a control signal flat, not every such curve was filed as active; the % refers to the polarisation;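 note: 0% = full Pin1 enzyme wells and -100% = no-enzyme wells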)
Summary of the method: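 Fluorescence polarization competition: compounds (titration) displace HiFluor-488-labeled Pin1-1b peptide from Pin1 (0.3 uM final) in pH 7.5 HEPES buffer with DTT, 10 min at room temperature; %Activity normalized to no-enzyme wells, curves fitted.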

[10] = target: Phosphoglycerate kinase, glycosomal (Trypanosoma brucei brucei) (UniProt P07378); test: qHTS Validation Assay to Find Inhibitors of Phosphoglycerate Kinase (AID 504547); note: potency is the fitted concentration of half-maximal effect
Summary of the method: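 PGK activity was coupled to GAPDH (100nM final), which generates the unstable substrate 1,3-bisphosphoglycerate in-well. Reactions ran 60 minutes at room temperature in 100mM TEA pH 7.6, 5mM MgCl2, 0.01% Tween-20, then Kinase-Glo Plus luminescence was read.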

[11] = target: phosphoglycerate mutase (Leishmania major) (UniProt Q4Q090); test: qHTS Validation Assay to Find Inhibitors of Phosphoglycerate Mutase (AID 504548); note: series mostly up to about 58 µM; % is set by controls: 0 for no effect and ±100 for the full control effect
Summary of the method: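 Luminescent end-point read-out via Kinase-GloPlus after a 10-minute development. Reaction: 1.25nM Leishmania major PGAM with substrate and compound, 45 minutes at room temperature in TEA buffer (pH 7.6) with MgCl2 and Tween-20.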

[12] = target: Ubiquitin carboxyl-terminal hydrolase 1 (Homo sapiens) (UniProt O94782); test: Inhibitors of USP1/UAF1: Pilot qHTS (AID 504865);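 note: rhodamine fluorescence freed from ubiquitin-rhodamine substrate followed over time; top concentration of the series differs between compounds; % is set by controls: 0 for no effect and ±100 for the full control effect; nearly all actives have a fitted effect of over 35% in size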
Summary of the method: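 USP1/UAF1 complex (1nM) preincubated with compound 15 min at room temperature, then Ub-Rho substrate (150nM final) added. Fluorescence read kinetically at 480/540 nm, 6 reads every 60 seconds. Buffer: 50mM HEPES pH 7.8, 0.5mM EDTA, 0.1 mg/ml BSA, 1mM TCEP, 0.01% Tween-20.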

[13] = qHTS for Inhibitors of ATXN expression: Validation of Cytotoxic Assay (AID 588349); note: % is set by controls: 0 for no effect and ±100 for the full control effect
Summary of the method: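 HEK293 cells treated with titrated compound for 72 hr at 37 degrees C; viability read as intracellular ATP by CellTiter Glo luminescence.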

[14] = target: ATP-dependent 6-phosphofructokinase (Trypanosoma brucei brucei) (UniProt O15648); test: qHTS Assay to Find Inhibitors of T. brucei phosphofructokinase: hit validation (AID 492961);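 note: luminescence reports ADP formed as PFK phosphorylates fructose-6-phosphate with ATP; series mostly up to about 51 µM; % is set by controls: 0 for no effect and ±100 for the full control effect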
Summary of the method: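 Inhibition of parasite PFK is measured as reduced ADP formation, quantified via luciferase after ATP depletion. Assay used 0.1 mM ATP, 0.5 mM F6P, 1.25 nM enzyme, 45 min incubation.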

[15] = target: Transient receptor potential cation channel subfamily V member 1 (Homo sapiens) (UniProt Q8NER1); test: HTS Assay for Compounds that Act as Enhancers of the Vanilloid Receptor 1 (AID 488979); note: 0% is about no effect
Summary of the method: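 TRPV1 cells loaded with Fluo-8 calcium dye; compound added and Ca2+ signal (ex 480/em 520 nm) followed 3 min, then capsaicin at EC20 added and read 2 more min to detect enhancement.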

[16] = target: Thyrotropin receptor (Homo sapiens) (UniProt P16473); test: qHTS Assay for Antagonists of the Thyroid Stimulating Hormone Receptor (AID 488980); note: series mostly up to about 58 µM; 0% is about no effect
Summary of the method: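 HEK293 cells transfected with human TSHR, suspended in HEPES-buffered HBSS with 70 uM RO 20-1724, were treated with compounds plus TSH at EC80 (4 nM final). cAMP was measured by competitive HTRF (cryptate anti-cAMP antibody, cAMP-d2 acceptor).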

[17] = target: Thyrotropin-releasing hormone receptor (Homo sapiens) (UniProt P34981); test: qHTS for Small Molecule Agonists and Allosteric Enhancers of Human TRH Receptor: Validation Screen for Agonists (AID 493127;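 active = calcium activation more than 3 SD above the typical response in the agonist read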; note: 0% is about no effect); conditions: TRH receptor agonist cell assay; at 2 µM; stronger effect = higher value
Summary of the method: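 TRHR cells loaded with fluo-8 calcium dye; FDSS kinetic fluorescence (Ex 480/Em 530) read at 1 s/cycle after 23 nL compound addition. Agonist-mode calcium response recorded before the 10 nM TRH (EC20) addition.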

[18] = Validation screen for small molecules that induce DNA re-replication in SW480 colon adenocarcinoma cells (AID 504364); note: 0% is about no effect
Summary of the method: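 SW480 cells (250/well) exposed 48 h at 37 C, 5% CO2, then Hoechst-stained 40 min. Nuclear DNA content imaged by fluorescence scanning (405 nm excitation, 500-530 nm emission); re-replication scored as increased nuclei with elevated intensity.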

[19] = target: Galactokinase (Homo sapiens) (UniProt P51570); test: qHTS Validation Assay for Inhibitors of Human Galactokinase (GALK) (AID 493189); note: 0% is about no effect
Summary of the method: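 GALK (5 nM) with 35 uM ATP and 100 uM galactose in HEPES pH8.0, MgCl2, NaCl, DTT, BSA; 1 h at room temperature. Residual ATP read by Kinase-Glo Plus luminescence after 10 min.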

Chain of Transient receptor potential cation channel subfamily V member 1 (Homo sapiens) (Q8NER1 whole entry, looked up): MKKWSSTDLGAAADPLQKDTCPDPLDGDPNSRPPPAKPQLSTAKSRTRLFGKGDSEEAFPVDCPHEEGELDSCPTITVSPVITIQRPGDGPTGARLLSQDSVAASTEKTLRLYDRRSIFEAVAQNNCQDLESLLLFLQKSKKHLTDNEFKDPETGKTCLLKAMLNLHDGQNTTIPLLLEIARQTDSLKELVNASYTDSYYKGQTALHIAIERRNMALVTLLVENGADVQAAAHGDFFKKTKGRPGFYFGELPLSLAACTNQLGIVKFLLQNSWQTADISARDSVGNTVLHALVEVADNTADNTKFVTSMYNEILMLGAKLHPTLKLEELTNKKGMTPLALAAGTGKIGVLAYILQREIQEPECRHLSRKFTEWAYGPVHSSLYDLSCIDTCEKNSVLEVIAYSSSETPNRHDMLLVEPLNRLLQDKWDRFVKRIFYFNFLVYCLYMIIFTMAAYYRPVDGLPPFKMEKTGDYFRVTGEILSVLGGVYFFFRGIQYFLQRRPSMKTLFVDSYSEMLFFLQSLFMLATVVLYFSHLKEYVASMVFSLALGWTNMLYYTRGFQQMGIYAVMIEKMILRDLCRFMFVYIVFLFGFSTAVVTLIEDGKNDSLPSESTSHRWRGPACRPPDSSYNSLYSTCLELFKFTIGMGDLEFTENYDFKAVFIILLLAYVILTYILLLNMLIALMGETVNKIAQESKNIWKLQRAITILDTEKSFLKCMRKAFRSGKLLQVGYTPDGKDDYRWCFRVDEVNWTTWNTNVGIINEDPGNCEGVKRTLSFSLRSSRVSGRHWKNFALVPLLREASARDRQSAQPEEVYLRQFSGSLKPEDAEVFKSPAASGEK
Chain of phosphoglycerate mutase (Leishmania major) (Q4Q090 1-553): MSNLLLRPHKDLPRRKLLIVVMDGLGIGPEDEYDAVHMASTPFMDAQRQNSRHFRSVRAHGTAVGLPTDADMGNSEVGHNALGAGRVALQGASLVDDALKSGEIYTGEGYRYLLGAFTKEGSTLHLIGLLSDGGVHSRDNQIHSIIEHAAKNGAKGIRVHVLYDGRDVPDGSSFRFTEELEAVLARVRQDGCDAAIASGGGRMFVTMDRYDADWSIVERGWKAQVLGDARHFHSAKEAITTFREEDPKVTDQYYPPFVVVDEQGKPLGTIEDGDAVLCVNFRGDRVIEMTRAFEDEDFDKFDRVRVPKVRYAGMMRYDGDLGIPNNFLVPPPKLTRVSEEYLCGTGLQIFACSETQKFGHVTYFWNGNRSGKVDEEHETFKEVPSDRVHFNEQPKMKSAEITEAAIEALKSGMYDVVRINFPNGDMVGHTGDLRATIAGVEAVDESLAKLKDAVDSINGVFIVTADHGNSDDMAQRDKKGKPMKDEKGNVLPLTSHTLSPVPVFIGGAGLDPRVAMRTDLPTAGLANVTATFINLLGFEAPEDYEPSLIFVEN
Chain of Thyrotropin receptor (Homo sapiens) (P16473 whole entry, looked up): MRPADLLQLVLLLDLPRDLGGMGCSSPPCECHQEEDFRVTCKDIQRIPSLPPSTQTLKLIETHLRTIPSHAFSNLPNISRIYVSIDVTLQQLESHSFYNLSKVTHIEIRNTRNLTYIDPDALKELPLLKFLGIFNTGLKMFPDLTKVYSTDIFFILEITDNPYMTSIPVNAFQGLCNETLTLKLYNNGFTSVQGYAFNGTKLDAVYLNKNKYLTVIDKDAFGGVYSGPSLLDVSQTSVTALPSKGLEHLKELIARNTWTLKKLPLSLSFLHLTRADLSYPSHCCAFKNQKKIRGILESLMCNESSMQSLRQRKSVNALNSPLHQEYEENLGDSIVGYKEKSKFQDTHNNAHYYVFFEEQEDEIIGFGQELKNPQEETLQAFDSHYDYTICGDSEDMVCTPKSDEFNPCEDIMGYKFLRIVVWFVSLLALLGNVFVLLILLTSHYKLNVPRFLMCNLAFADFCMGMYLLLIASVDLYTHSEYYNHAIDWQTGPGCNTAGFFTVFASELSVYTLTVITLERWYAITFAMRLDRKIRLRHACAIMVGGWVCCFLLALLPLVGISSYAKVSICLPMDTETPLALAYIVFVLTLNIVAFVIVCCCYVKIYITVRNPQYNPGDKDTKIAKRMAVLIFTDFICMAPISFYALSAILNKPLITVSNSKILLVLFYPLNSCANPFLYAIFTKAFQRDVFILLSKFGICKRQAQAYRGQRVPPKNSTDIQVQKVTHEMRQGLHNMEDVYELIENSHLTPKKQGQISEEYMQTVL
Chain of Galactokinase (Homo sapiens) (P51570 whole entry, looked up): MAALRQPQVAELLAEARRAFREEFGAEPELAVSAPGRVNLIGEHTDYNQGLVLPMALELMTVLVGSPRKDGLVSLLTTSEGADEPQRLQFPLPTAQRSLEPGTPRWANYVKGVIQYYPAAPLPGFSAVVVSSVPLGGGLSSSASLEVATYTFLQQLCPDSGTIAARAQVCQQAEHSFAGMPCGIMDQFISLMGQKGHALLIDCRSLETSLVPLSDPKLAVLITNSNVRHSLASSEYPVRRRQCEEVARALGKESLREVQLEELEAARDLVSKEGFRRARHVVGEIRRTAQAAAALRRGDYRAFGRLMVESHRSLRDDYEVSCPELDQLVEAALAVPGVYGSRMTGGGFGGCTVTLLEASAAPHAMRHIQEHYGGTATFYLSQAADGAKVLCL
Chain of Ubiquitin carboxyl-terminal hydrolase 1 (Homo sapiens) (O94782 whole entry, looked up): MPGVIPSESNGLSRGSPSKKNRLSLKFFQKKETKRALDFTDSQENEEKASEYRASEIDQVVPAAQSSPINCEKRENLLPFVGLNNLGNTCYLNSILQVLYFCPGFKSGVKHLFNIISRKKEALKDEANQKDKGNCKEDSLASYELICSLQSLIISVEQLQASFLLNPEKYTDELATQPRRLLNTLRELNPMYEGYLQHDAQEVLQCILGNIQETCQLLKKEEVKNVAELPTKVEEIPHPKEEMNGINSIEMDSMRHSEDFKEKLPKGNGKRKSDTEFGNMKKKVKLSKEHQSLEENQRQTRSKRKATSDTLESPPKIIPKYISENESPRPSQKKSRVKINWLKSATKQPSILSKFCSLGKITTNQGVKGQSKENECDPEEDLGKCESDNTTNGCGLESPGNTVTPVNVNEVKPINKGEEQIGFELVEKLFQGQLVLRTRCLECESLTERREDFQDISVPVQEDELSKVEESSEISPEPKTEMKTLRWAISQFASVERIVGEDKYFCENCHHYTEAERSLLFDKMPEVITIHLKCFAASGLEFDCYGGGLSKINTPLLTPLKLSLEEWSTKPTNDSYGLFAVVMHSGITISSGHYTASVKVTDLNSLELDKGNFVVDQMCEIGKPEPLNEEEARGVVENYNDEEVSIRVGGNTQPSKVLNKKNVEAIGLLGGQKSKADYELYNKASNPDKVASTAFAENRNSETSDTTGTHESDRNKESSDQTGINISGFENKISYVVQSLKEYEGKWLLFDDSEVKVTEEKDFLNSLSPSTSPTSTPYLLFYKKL
Chain of Thyrotropin-releasing hormone receptor (Homo sapiens) (P34981 whole entry, looked up): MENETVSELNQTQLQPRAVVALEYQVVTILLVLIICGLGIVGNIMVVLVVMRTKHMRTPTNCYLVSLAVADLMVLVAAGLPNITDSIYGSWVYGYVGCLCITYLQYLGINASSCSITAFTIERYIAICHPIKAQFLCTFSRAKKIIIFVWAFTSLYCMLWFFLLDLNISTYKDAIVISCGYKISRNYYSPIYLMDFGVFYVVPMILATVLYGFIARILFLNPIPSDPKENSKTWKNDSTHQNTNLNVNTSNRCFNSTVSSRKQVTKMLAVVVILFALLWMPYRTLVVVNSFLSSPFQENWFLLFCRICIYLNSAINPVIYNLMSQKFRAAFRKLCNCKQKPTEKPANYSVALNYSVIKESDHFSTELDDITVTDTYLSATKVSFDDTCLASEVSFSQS
Chain of D(1A) dopamine receptor (Homo sapiens) (P21728 whole entry, looked up): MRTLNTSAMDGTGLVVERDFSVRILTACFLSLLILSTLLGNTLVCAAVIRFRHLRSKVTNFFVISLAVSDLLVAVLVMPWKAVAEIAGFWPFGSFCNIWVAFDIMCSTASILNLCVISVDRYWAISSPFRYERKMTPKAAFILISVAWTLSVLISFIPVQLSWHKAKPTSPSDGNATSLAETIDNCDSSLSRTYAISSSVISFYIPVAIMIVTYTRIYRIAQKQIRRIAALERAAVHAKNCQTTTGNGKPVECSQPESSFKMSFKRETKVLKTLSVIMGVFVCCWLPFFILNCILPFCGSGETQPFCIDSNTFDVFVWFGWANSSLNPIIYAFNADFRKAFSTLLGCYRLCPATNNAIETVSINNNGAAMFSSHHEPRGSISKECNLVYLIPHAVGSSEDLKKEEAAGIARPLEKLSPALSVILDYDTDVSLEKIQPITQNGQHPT
Chain of ATP-dependent 6-phosphofructokinase (Trypanosoma brucei brucei) (O15648 whole entry, looked up): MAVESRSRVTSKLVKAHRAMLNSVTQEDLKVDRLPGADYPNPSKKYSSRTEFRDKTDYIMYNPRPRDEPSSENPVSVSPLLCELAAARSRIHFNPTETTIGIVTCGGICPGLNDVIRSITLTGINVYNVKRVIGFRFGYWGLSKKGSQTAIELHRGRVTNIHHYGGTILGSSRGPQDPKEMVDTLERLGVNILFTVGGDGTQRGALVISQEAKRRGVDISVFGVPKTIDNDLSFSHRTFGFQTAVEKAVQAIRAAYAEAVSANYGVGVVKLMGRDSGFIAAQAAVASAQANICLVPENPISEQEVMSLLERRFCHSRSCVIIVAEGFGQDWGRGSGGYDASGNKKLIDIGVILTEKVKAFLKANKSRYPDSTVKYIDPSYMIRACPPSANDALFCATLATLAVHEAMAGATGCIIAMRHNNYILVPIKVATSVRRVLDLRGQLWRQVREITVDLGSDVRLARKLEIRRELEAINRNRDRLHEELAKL
Chain of Peptidyl-prolyl cis-trans isomerase NIMA-interacting 1 (Homo sapiens) (Q13526 whole entry, looked up): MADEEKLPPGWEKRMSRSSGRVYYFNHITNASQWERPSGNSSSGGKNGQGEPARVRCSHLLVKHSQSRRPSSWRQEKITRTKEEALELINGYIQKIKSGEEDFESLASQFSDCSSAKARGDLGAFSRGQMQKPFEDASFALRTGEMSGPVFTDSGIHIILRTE

CC1CC2C3CCC4=CC(=O)C=C[C@]4(C)[C@@]3(F)[C@@H](O)C[C@]2(C)[C@@]1(O)C(=O)CO (stereo partly specified)
-3.14%: viability change [7]
active: Potency [7] 0.013 µM
inactive: outcome [1] | outcome [2] | outcome [3] | outcome [4] | outcome [5] | Potency [6] | outcome [8] | outcome [9] | Potency [10] | outcome [11] | Potency [12] | Potency [13]

NC(=O)N1c2ccccc2CC(=O)c2ccccc21
inactive: Potency [14]

CCN(CC)CC#CCOC(=O)C(O)(c1ccccc1)C1CCCCC1 (stereo unspecified)
inactive: outcome [1] | outcome [15] | outcome [16] | outcome [2] | outcome [4] | outcome [5] | Potency [6] | activation [17] -7.56% | Potency [7] | outcome [8] | outcome [18] | outcome [9] | Potency [10] | outcome [11] | Potency [12]
-11.3%: viability change [7]

NC(=O)c1cccc(N)c1
9.41%: viability change [7]
inactive: outcome [1] | outcome [15] | outcome [16] | outcome [2] | outcome [3] | outcome [4] | outcome [5] | Potency [6] | activation [17] 1.12% | Potency [7] | outcome [8] | outcome [19] | outcome [18] | outcome [9] | Potency [10] | outcome [11] | Potency [12] | Potency [13]

CCC(C)(C)c1ccc(CC(C)CN2C[C@@H](C)O[C@@H](C)C2)cc1 (stereo partly specified)
inactive: Potency [14]

O=C(O)C1CCCN(CCC=C(c2ccccc2)c2ccccc2)C1 (stereo unspecified)
-7.12%: viability change [7]
inactive: outcome [1] | outcome [15] | outcome [16] | outcome [2] | outcome [3] | outcome [4] | outcome [5] | Potency [6] | activation [17] 0.875% | Potency [7] | outcome [8] | outcome [19] | outcome [18] | outcome [9] | Potency [10] | outcome [11] | Potency [12] | Potency [13]

COc1cc2nc(N3CCCN(C)CC3)nc(NC3CCN(Cc4ccccc4)CC3)c2cc1OC
active: Potency [6] 25.9 µM
inactive: outcome [1] | outcome [2] | outcome [3] | outcome [4] | outcome [5] | outcome [8] | outcome [9] | Potency [10] | outcome [11] | Potency [12]

CC(C)OC(=O)C(C(=O)OC(C)C)=C1SC=CS1
inactive: Potency [14]

COc1cc([C@@H]2c3cc4c(cc3[C@H](O)[C@H]3COC(=O)[C@H]23)OCO4)cc(OC)c1OC
inactive: Potency [14]

N[C@@H](Cc1ccc(O)c(O)c1)C(=O)O
active: Potency [10] 9.53 µM
-3.54%: viability change [7]
inactive: outcome [1] | outcome [2] | outcome [3] | outcome [4] | outcome [5] | Potency [6] | Potency [7] | outcome [8] | outcome [11] | Potency [12] | Potency [13]

OCc1ccc(-c2nn(Cc3ccccc3)c3ccccc23)o1
inactive: outcome [1] | outcome [15] | outcome [16] | outcome [2] | outcome [3] | outcome [4] | Potency [6] | activation [17] 0.188% | Potency [7] | outcome [8] | outcome [19] | outcome [18] | outcome [9] | Potency [10] | outcome [11] | Potency [12] | Potency [13]
4.14%: viability change [7]

CNNCc1ccc(C(=O)NC(C)C)cc1
inactive: Potency [14]

COc1cc2ncnc(Nc3cccc(Cl)c3)c2cc1OC
inactive: outcome [1] | outcome [15] | outcome [16] | outcome [2] | outcome [3] | outcome [4] | outcome [5] | activation [17] -6.5% | outcome [8] | outcome [19] | outcome [18] | outcome [9] | Potency [10] | outcome [11] | Potency [12] | Potency [13]

NCCCC(O)(P(=O)(O)O)P(=O)(O)O
inactive: Potency [14]

CCCCS(=N)(=O)CCC(N)C(=O)O (stereo unspecified)
inactive: outcome [1] | outcome [15] | outcome [16] | outcome [2] | outcome [3] | outcome [4] | outcome [5] | Potency [6] | activation [17] -2.38% | Potency [7] | outcome [8] | outcome [19] | outcome [18] | outcome [9] | Potency [10] | outcome [11] | Potency [12] | Potency [13]
4.08%: viability change [7]
